Assay results reported in PubChem BioAssay (NCATS).
Records with an inconclusive call do not appear. A call without a number means that no potency is given here. Active and inactive are the calls of the source. Calls follow the shape of the dose curve; as a rule, active = well fitted inhibition curve with a large enough effect; inconclusive = small, poorly fitted or top-dose-only effect; inactive = flat fitted curve, though single readings scatter.

tested on: CRL-7250; test: qHTS assay to identify novel small-molecules to repurpose for Merkel cell carcinoma treatment (AID 1296009); details: MCC and control cell lines, CellTiter-Glo viability, 72 h; at 44.8 µM (top of the series) unless noted; also: nearly all actives have a fitted effect of over 60% in size
Method in brief: (§1)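 72 hr, 37 degree celsius; NPC 8-pt / MIPE 11-pt dose response; compound pinned in DMSO; CellTiter-Glo, 10 min RT, luminescence; normalized to no-cell and DMSO controls.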
Potency is read from the fitted curve at half-maximal effect.

Row | Structure (SMILES) | outcome
1 | COc1cc(NS(=O)(=O)c2ccc(N)cc2)ncn1 | inactive
2 | Cl/C(=C\n1cncn1)c1ccc(Cl)cc1Cl | inactive
3 | CCCC(=O)OC[C@@H](OC(=O)CCC)[C@@H](OC(=O)CCC)[C@H](Cn1c2nc(=O)[nH]c(=O)c-2nc2cc(C)c(C)cc21)OC(=O)CCC | inactive
4 | CC(C)Cn1cnc2c1c(=O)n(C)c(=O)n2C | inactive
5 | C[C@]12CC[C@@H]3c4ccc(O)cc4CC[C@H]3[C@@H]1CC[C@@H]2OC(=O)CCC1CCCC1 | inactive
6 | CNC(=O)Oc1ccc2c(c1)[C@]1(C)CCN(C)[C@@H]1N2C | inactive
7 | OC(CCN1CCCCC1)(c1ccccc1)C1CC2C=CC1C2 (centres undefined) | inactive
8 | OC1C(O)C(O)C(O)C(O)C1O (centres undefined) | inactive
9 | CCN1CCCC(OC(=O)C(c2ccccc2)c2ccccc2)C1 (centres undefined) | inactive
10 | Cc1ccc(Nc2c(F)cccc2Cl)c(CC(=O)O)c1 | inactive
11 | Cc1cc(CC(=O)O)n(C)c1C(=O)c1ccc(Cl)cc1 | inactive

tested on: MCC-26; test: as above; details: MCC and control cell lines, CellTiter-Glo viability, 72 h; series mostly up to 46 µM
Method in brief: as §1

Row | Structure (SMILES) | Potency
12 | CCOC(C(=O)OCCN(C)C)(c1ccccc1)c1ccccc1 | inactive
13 | Cc1nnc2n1-c1sc(CCc3ccc(CC(C)C)cc3)cc1C(c1ccccc1Cl)=NC2C (centres undefined) | inactive
14 | CC[C@]1(O)CC[C@H]2[C@@H]3CCC4=CCCC[C@@H]4[C@H]3CC[C@@]21C | inactive
15 | CC(C)(O)C(Cl)(Cl)Cl | inactive

tested on: MKL-1; test: as above; details: MCC and control cell lines, CellTiter-Glo viability, 72 h; series mostly up to 46 µM
Method in brief: as §1

Row | Structure (SMILES) | Potency
16 | c1ccc2c(c1)Sc1ccccc1N2CC1CN2CCC1CC2 (centres undefined) | 23.7 µM (active)
17 | CCOC(C(=O)OCCN(C)C)(c1ccccc1)c1ccccc1 | inactive
18 | CC[C@]1(O)CC[C@H]2[C@@H]3CCC4=CCCC[C@@H]4[C@H]3CC[C@@]21C | inactive
19 | CC(C)(O)C(Cl)(Cl)Cl | inactive

tested on: MKL-2; test: as above; details: MCC and control cell lines, CellTiter-Glo viability, 72 h; series mostly up to 46 µM
Method in brief: as §1

Row | Structure (SMILES) | Potency
20 | c1ccc2c(c1)Sc1ccccc1N2CC1CN2CCC1CC2 (centres undefined) | 11.9 µM (active)
21 | CCOC(C(=O)OCCN(C)C)(c1ccccc1)c1ccccc1 | inactive
22 | Cc1nnc2n1-c1sc(CCc3ccc(CC(C)C)cc3)cc1C(c1ccccc1Cl)=NC2C (centres undefined) | 11.9 µM (active)
23 | CC[C@]1(O)CC[C@H]2[C@@H]3CCC4=CCCC[C@@H]4[C@H]3CC[C@@]21C | inactive
24 | CC(C)(O)C(Cl)(Cl)Cl | inactive
